Screening results as filed in PubChem BioAssay.
MITF primary – blocks human microphthalmia-associated transcription factor. 650,000 tested, 0.91% active. O75030. AlphaScreen MITF homodimerization, bead proximity signal. inhibition, % at 2.6 µM; in the data active means inhibition above about 50%
GPR151 activ – activators of human GPR151; Q8TDV0; PathHunter beta-arrestin GPR151 cells, luminescence; activation, % at 11.2 µM; 650,000 tested, 1% active; in the data active means activation above about 4.9%
FBW7 activator – activators of human E3 ligase FBW7; 650,000 tested, 0.13% active; AID 1259310; normalized activity (activation), % at 26.1 µM; AlphaScreen FBW7–phospho-cyclin E peptide binding, activator screen; in the data active means normalized activity above about 1.9%;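 further: purified mutant Fbw7 with reduced substrate affinity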
Target sequence (Q969H0 whole entry, looked up): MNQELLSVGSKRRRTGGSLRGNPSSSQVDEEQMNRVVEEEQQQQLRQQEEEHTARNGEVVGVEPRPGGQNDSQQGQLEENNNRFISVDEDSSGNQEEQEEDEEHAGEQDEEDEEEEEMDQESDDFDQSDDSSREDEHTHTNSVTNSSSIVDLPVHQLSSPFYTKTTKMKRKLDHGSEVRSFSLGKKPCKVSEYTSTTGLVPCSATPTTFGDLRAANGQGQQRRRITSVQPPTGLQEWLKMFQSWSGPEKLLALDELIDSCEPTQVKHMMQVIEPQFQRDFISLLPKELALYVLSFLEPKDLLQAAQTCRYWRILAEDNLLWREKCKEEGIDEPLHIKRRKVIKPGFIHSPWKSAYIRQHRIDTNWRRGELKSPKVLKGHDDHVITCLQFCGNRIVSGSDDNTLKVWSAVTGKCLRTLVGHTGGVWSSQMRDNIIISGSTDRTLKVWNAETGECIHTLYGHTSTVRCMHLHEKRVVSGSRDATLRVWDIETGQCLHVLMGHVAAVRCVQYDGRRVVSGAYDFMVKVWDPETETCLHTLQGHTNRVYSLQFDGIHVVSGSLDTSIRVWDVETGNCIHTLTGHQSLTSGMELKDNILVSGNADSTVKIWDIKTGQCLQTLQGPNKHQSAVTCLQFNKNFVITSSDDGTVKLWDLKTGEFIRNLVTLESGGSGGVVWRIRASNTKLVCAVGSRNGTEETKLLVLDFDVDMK
TEAD-YAP inh – TEAD-YAP interaction inhibition; inhibition, % at 9.12 µM; HEK-TIYL cells, TEAD-Gal4/YAP UAS-luciferase luminescence; AID 1259422; 640,000 tested, 1.4% active; in the data active means inhibition above about 32%
Of the large screens only hits and unclear results are named; the others gave an inactive call. The list is not random: actives were taken first. Their share in the collection is about 3.5%.

Cc1nc(NCCC2=CCCCC2)c2c3c(sc2n1)CCCC3	none
COc1cc2c(cc1O)CC[C@@H]1[C@@H]2CC[C@]2(C)[C@@H](O)CC[C@@H]12	TEAD-YAP inh 53
CCOc1cc(/C=C2\C(=O)ON=C2c2ccccc2)ccc1OCc1ccccc1	MITF primary 57
Cc1cccc(NC(c2ccc(C(F)(F)F)cc2)c2ccc3cccnc3c2O)n1 (stereo not given)	TEAD-YAP inh 76.9
CC(C)c1ccc2oc(-c3ccc(Cl)c(N)c3)nc2c1	TEAD-YAP inh 82.9
CCOC(=O)C1=C(N)n2c(s/c(=C/c3cccs3)c2=O)=C(C(=O)OCC)C1c1cccs1 (stereo not given)	TEAD-YAP inh 41
CCN=c1scc(C)n1/N=C/c1ccc2c(c1)OCCO2	none
CC1=NOC(=O)/C1=C/c1ccc(O)cc1O	MITF primary 53
O=C(Nc1ccc(N2CCOCC2)cc1)c1cccc(-n2cc(-c3nc4ccccc4o3)cn2)c1	FBW7 activator 2.4
CCC1(C(=O)OC)NC(c2ccc(Cl)cc2)C2C(=O)N(C)C(=O)C21 (stereo not given)	none
CCN1CCN(Cc2ccc(NC(=O)Nc3ccc(OC)cc3)cc2)CC1	none
COc1ccc(-c2csc3ncnc(N4CCC(C(=O)O)CC4)c23)cc1	none
O=C(NCc1ccccc1)c1cccc(NCCCN2CCCC2=O)c1	none
Cc1cc(C)c(C#N)c(SCc2cc(=O)oc3cc4c(cc23)CCC4)n1	none
Cc1ccc2c(C)nc(Nc3nc(C)c(C)c(=O)[nH]3)nc2c1	TEAD-YAP inh 44.5
CC(C)(C)c1ncn(-c2ccc(Nc3nccc(-c4cncc(N5CCOCC5)c4)n3)cc2)n1	TEAD-YAP inh 74.2
COC(=O)CSc1cc([N+](=O)[O-])cc2onc(C3OCCO3)c12	none
C=CCN1CCN(C(c2ccccc2)c2nnnn2C2CCCC2)CC1 (stereo not given)	FBW7 activator 1.9
C/C(=N\N=C1/NC(=O)C(C)S1)c1ccc(C)cc1 (stereo not given)	TEAD-YAP inh 47
O=C(N/N=C\c1ccc(O)cc1O)C(=O)N/N=C/c1ccc(O)cc1O	MITF primary 68.8
CCN(CC)CCCNC(=O)c1cc([N+](=O)[O-])ccc1Cl	none
COc1ccccc1NC(=O)CSc1nnc(-c2cccnc2)n1-c1ccccc1C	TEAD-YAP inh 69.5
CN1CCN(c2ccc(-c3nc(NCc4cccnc4)c4ncn(-c5ccsc5)c4n3)cc2)CC1	TEAD-YAP inh 36.0
C[Si](C)(C)c1nnn(-c2ccc(Nc3nccc(-c4cccc(NS(C)(=O)=O)c4)n3)cc2)c1N1CCOCC1	TEAD-YAP inh 33
COc1cc(OC)c(OC)cc1/C=C1\C(=O)NC(=S)N(c2cccc(F)c2)C1=O	MITF primary 53.8
CCCCN(C)C(=O)C1CC(=O)c2sc(NC(=O)C3CCC3)nc2C1 (stereo not given)	none
Cc1nn(-c2nnc3c(n2)[nH]c2ccc(Br)cc23)c(C)c1Cc1ccccc1	none
COc1ccccc1C(=O)Nc1cc(-c2nc3cc(C(C)C)ccc3o2)ccc1Cl	TEAD-YAP inh 34.5
O=C(Nc1ccc(Cl)cc1)c1nn2cccnc2c1Cl	none
COc1ccc(C)cc1Cn1c(-c2nonc2N)nc2ccccc21	TEAD-YAP inh 53
CCNc1nc2c(c(=O)n(C)c(=O)n2C)n1Cc1cccc(C)c1	TEAD-YAP inh 44
COc1cccc(CC(=O)N2CCOc3ccc(C4(O)CCN(C)CC4)cc3C2)c1	none
CCOc1ccc(C2C(C(=O)OC3CCCC3)=C(C)NC3=C2C(=O)CC(c2ccccc2)C3)cc1 (stereo not given)	none
Cc1sc(N)nc1-c1ccc2c(c1)CC(C)N2S(C)(=O)=O (stereo not given)	none
COc1ccc(NC(=O)c2cc(C(C)C)n(-c3nc4ccccc4s3)n2)cc1OC	TEAD-YAP inh 56
CON(C)C(=O)c1ccc2c(c1)CC(c1nc3ccc(-c4ccnc(N)n4)cc3[nH]1)CO2 (stereo not given)	none
CCOc1cc(N2CCOCC2)c(OCC)cc1NC(=O)CN1CCCC1	MITF primary 83.2
O=C(NC1CC1)c1ccc(-c2nc(C(=O)Nc3ccc(Oc4ccccc4)cc3)cs2)cc1	TEAD-YAP inh 33
Fc1ccc(-c2cn3c4c(sc3n2)CCCC4)cc1	TEAD-YAP inh 52
COc1ccccc1/C=N/NC(=O)CC#N	none
COCCn1nnnc1C(c1ccccn1)N1CCC(O)CC1 (stereo not given)	none
COc1ccc(C2C=C(c3ccc(F)cc3)Nc3ncnn32)cc1OC (stereo not given)	none
O=[N+]([O-])c1ccc(Cl)c(S(=O)(=O)N2CCN(Cc3ccccc3)CC2)c1	none
O=C(CCCc1ccccc1)c1ccc2c(c1)OCCO2	TEAD-YAP inh 90.7
CC(C)OCCCNC(=O)CC1CSc2nc3c(cnn3-c3ccccc3)c(=O)n21 (stereo not given)	none
CC(C)(c1ccc(O)cc1)c1ccc(O)cc1	none
O=Cc1c(NC(=O)Cc2ccccc2)sc2c1CCCC2	FBW7 activator 2.0
CCC(=O)N(C1=C(NC)C(=O)c2ccccc2C1=O)C(C)C	TEAD-YAP inh 85
COc1ccc2nc(Nc3nc(-c4ccccn4)cs3)sc2c1	MITF primary 51, TEAD-YAP inh 49
Cc1ccc(C(=O)N2C(=O)C(C)Oc3ccccc32)cc1 (stereo not given)	none
CCOc1cc(/C=C2/C(=O)ON=C2C)ccc1O	none
COCCn1c(C)cc(C(=O)COC(=O)c2ccccc2Br)c1C	TEAD-YAP inh 82
Cc1ccc2nc(-c3ccc(O)cc3)sc2c1	TEAD-YAP inh 98
COc1cccc(/C=N/NC(=S)Nc2cccc(C(=O)O)c2)c1O	MITF primary 112, TEAD-YAP inh 61
COc1cccc(/C=N/NC(=S)Nc2cccc(F)c2)c1O	MITF primary 58, TEAD-YAP inh 40
O=C(COC(=O)C(CCCCN1C(=O)c2ccccc2C1=O)N1C(=O)c2ccccc2C1=O)c1ccc(Br)cc1 (stereo not given)	none
CCOC(=O)C/C(C)=N/c1ccnn1-c1ccccc1	TEAD-YAP inh 76.4
CCn1c(=O)cc(SCC(=O)NCc2cccs2)c2ccccc21	TEAD-YAP inh 43
Brc1cccc(/C=N/n2cnnc2)c1	TEAD-YAP inh 91
O=C(Nc1ccccc1Cl)C1CCCCC1	none
O=C(N/N=C/c1ccccc1O)c1cccc(Br)c1	none
Cc1ccc(/C=C/C(=O)c2ccc(O)cc2)cc1	TEAD-YAP inh 47
CCOc1cc(C(=O)N/N=C/c2ccc(O)cc2O)cc(OCC)c1OCC	TEAD-YAP inh 72.2
Cc1oc(C)c2c(=O)cc(-c3ccc(O)c(O)c3)cc(O)c12	MITF primary 87
COc1ccc(CC(=O)Nc2cc3cc(-c4cn[nH]c4)ccc3cn2)cc1	TEAD-YAP inh 96
